Where “and” joins values, the source holds several entries; their conditions need not be identical. Identical values can stand only once. Inconclusive results are not listed. Values without a mark were called inactive. Calls of active or inactive are those of the source. Calls follow the shape of the dose curve; as a rule, active = well fitted curve in the direction sought with a large enough effect; inconclusive = small, poorly fitted or top-dose-only effect, or another doubt; inactive = no such curve, though single readings can be large; an effect the other way counts as inactive or inconclusive.

28 compounds from PubChem BioAssay (NCATS) can be followed below.

In experiment [1] the target is Cellular tumor antigen p53 (Homo sapiens) (UniProt P04637). Briefly: Primary qHTS for small molecule compounds that upregulate eGFP-tagged delta133p53alpha (in N-terminal) cells. (AID 2060322). Also: nearly all actives have a fitted effect of over 75% in size.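 As to activation: series mostly up to about 56 µM; 0% = DMSO vehicle and 100% = reference activator.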 Conditions: NCI-H358 eGFP-delta133p53alpha fluorescence, 24 h; activation: stronger effect = higher value. In short, it runs like this:
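NCI-H358 cells pre-induced 24 h with 10 ng/ml doxycycline to express N-terminal eGFP-delta133p53alpha, then dosed 24 h at 37C without doxycycline; fixed, Hoechst-stained, GFP intensity by laser scanning cytometry, normalized to DMSO (0%) and 57.5 uM 5-azacytidine (100%).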

The target in experiment [2] is Retinaldehyde dehydrogenase 3 (Homo sapiens) (UniProt P47895). Briefly: qHTS for Inhibitors of the Aldehyde Dehydrogenase Family (ALDH1A3) Primary screen (AID 2061315).
For experiment [3] the target is unchanged. Briefly: qHTS for Inhibitors of the Aldehyde Dehydrogenase Family (ALDH1A3) Validation screen (AID 2061312). Also: nearly all actives have a fitted effect of over 45% in size.
Experiment [4] can be described thus: BET inhibitor-based combinations targeting novel dependencies in MECOM-rearranged (r) AML: OCI-AML3 cell line (AID 2202232). Also: nearly all actives have a fitted effect of over 35% in size. The settings on record: Potency: OCI-AML3 viability. The method, boiled down:
(§1)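 Luminescent ATP readout (CellTiter-Glo) after 48 hr drug exposure gives viability. Curves span 11 concentrations and are normalized to DMSO and empty wells. Activity is reported as area under the curve and its Z-transform within each cell line.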

A short description of experiment [5]: BET inhibitor-based combinations targeting novel dependencies in MECOM-rearranged (r) AML: MV-4-11 cell line (AID 2202233). Also: nearly all actives have a fitted effect of over 45% in size. The method, boiled down: (§2)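 Luminescent ATP readout (CellTiter-Glo, 15 min at room temperature) after 48 hr drug exposure gave viability. Dose-response curves, normalized to DMSO and empty-well controls, were summarized as area under the curve and its mean-centred Z-score.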

A short description of experiment [6]: BET inhibitor-based combinations targeting novel dependencies in MECOM-rearranged (r) AML: HNT-34 cell line (AID 2202234). Also: nearly all actives have a fitted effect of over 35% in size. The method, boiled down:
as §2

Experiment [7] in a line: BET inhibitor-based combinations targeting novel dependencies in MECOM-rearranged (r) AML: UCSD-AML1 cell line (AID 2202235). Also: nearly all actives have a fitted effect of over 40% in size. In short, it runs like this:
as §2

Experiment [8] in a line: BET inhibitor-based combinations targeting novel dependencies in MECOM-rearranged (r) AML: AML-191 cell line (AID 2202236; also: nearly all actives have a fitted effect of over 35% in size). In short, it runs like this:
as §1

Experiment [9] in a line: BET inhibitor-based combinations targeting novel dependencies in MECOM-rearranged (r) AML: AML-194 cell line (AID 2202237; also: nearly all actives have a fitted effect of over 40% in size). In short, it runs like this:
as §1
Potency is read from the fitted curve at half-maximal effect.

Sequence of Cellular tumor antigen p53 (Homo sapiens) (P04637 whole entry, looked up): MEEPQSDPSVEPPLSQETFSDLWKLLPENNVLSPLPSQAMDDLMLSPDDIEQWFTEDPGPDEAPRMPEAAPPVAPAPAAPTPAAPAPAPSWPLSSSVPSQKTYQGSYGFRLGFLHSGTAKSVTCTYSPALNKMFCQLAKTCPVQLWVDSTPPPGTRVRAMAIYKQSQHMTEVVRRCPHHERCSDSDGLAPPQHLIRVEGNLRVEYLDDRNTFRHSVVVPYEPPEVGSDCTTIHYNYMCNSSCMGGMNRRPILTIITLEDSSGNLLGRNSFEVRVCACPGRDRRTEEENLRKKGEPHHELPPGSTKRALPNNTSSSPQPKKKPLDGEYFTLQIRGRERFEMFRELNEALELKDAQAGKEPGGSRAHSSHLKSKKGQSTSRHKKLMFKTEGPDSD

As to `CN(Cc1ccc(C(=O)O)cc1)c1ccc(OCc2c(-c3c(Cl)cccc3Cl)noc2C2CC2)nc1C(F)(F)F`, in experiment [1], the activation was -10.5%. Besides, in experiment [2], the Potency result was “inactive”.
`Cc1cc(OCc2nc(-c3ccccc3Cl)cs2)ccc1OCC(=O)O`: the activation in [1] is -1.91%. The Potency entry in [3] and in experiment [2] was “inactive” in each case.
Turning to `CC(/C=C/C=C(\C)C(=O)O[C@@H]1O[C@H](CO[C@@H]2O[C@H](CO)[C@@H](O)[C@H](O)[C@H]2O)[C@@H](O)[C@H](O)[C@H]1O)=C\C=C\C=C(C)\C=C\C=C(/C)C(=O)O[C@@H]1C[C@](O)(C(=O)O)C[C@@H](O)[C@H]1OC(=O)/C=C/c1ccc(O)c(O)c1`, the activation in [1] was 16%. In experiment [2], the Potency entry was “inactive”.
`CC/C=C\C/C=C\C/C=C\CCCCCCCC(=O)OCC(O)COC1OC(CO)C(O)C(O)C1O` (centres undefined): in [1], the activation was 29.8%. In [2], the Potency result is “inactive”.
For `CC1CCC2(C(=O)O)CCC3(C)C(=CCC4C5(C)CCC(O)C(C)(CO)C5CCC43C)C2C1(C)O` (centres undefined), in experiment [1], the activation is -0.893%. For the same compound, in experiment [2], the Potency entry was “inactive”.
With `CC(O)C1C(=O)N2C(C(=O)O)=C(SC3CNC(C(=O)N(C)C)C3)C(C)C12` (centres undefined), the activation in [1] is -0.506% and -5.25%. The Potency entry in experiment [2] is “inactive”.
Consider `Clc1ccc(Cn2c(Cc3ccccc3)nc3ccccc32)cc1`, for which the activation in experiment [1] was -5.25%. Besides, the Potency entry in experiment [3] and in experiment [2] was “inactive” in each case.
Take `Cc1c(CN(C)C(=O)/C=C/c2cnc3c(c2)CCC(=O)N3)oc2ccccc12`: the activation in experiment [1] was 8.33%. For the same compound, the Potency entry in experiment [2] is “inactive”.
Turning to `O=C(O)COCCN1CCN([C@H](c2ccccc2)c2ccc(Cl)cc2)CC1`, the activation in [1] is -5.73%. The Potency result in [3] and in [2] was “inactive” throughout.
As to `COc1cc2c(Oc3ccc(-c4cnc(Nc5ccc(F)cc5)n(C)c4=O)cc3F)ccnc2cc1OCCCN1CCOCC1`, in experiment [1], the activation was 11.5%. Moreover, the Potency is 11.2 µM (active) in experiment [3]; 16.6 µM (active) in experiment [4]; 0.0934 µM (active) in experiment [5]; 0.372 µM (active) in experiment [6]; 11.8 µM (active) in [7]; 5.9 µM (active) in experiment [8]. For the same compound, the Potency in experiment [9] is 5.25 µM (active). In addition, in experiment [2], the Potency entry is “inactive”.
In the case of `CC(=O)NC(Cc1c[nH]c2ccccc(=O)c12)C(=O)O` (centres undefined), the activation in experiment [1] is -2.29%. In [2], the Potency result is “inactive”.
As for `O=C(O)c1cc(O)c2cccc(O)c2c1O[C@@H]1O[C@H](CO)[C@@H](O)[C@H](O)[C@H]1O`, the activation in experiment [1] was -20.5%. Besides, in [2], the Potency was 6.31 µM (active).
Turning to `COc1c(C(CC(C)C)OC(C)=O)ccc(Oc2c(O)cc(C)cc2/C=C/C(C)=O)c1C(=O)O` (centres undefined), the activation in experiment [1] was -25.2%. The Potency entry in experiment [2] is “inactive”.
As for `O=C(O)c1cc(I)ccc1NC(=O)[C@H](Cc1ccccc1)NCc1ccccc1`, the activation in [1] is -19.7%. Also, in experiment [2], the Potency result was “inactive”.
`COCc1c(O)c(C(=O)O)c(C)c2c1OC(=O)c1c(C)cc(O)c(CO)c1O2`: the activation in experiment [1] was 0.893%. The Potency entry in experiment [2] was “inactive”.
In the case of `COc1ccc(S(=O)(=O)Nc2nc(-c3cccc([N+](=O)[O-])c3)cs2)cc1OC`, in [1], the activation was 1.67%. Moreover, in experiment [2], the Potency result was “inactive”.
On to `COc1ccc2cc(C(C)C(=O)Oc3ccc(C(N)=S)cc3)ccc2c1` (centres undefined), for which the activation in [1] is -3.34%. In addition, the Potency entry in [3] and in [2] was “inactive” throughout.
Turning to `CC(=O)NC1C(OC(C)(C)C2CCC3(C)C=C(C4CCC5C4(C)CC(O)C4OC(C(C)(C)O)CCC45C)CCC3O2)OC(CO)C(O)C1O` (centres undefined), the activation in [1] is -3.05%. The Potency entry in experiment [2] was “inactive”.
For the compound `Cn1nnc(-c2ccc(-c3ccc(N4C[C@H](COP(=O)(O)O)OC4=O)cc3F)cn2)n1`, in experiment [1], the activation was -3.67%. In addition, the Potency entry in experiment [2] was “inactive”.
In the case of `COC(=O)C1=C(C)NC(C)=C(C(=O)O[C@@H]2CCCN(Cc3ccccc3)C2)[C@@H]1c1cccc([N+](=O)[O-])c1`, the activation in [1] is 8.47% and 23.4%. Besides, the Potency entry in experiment [3] and in experiment [2] was “inactive” in each case.
Regarding `C/C(=C\Cc1c(O)c(Cl)c(C)c(C=O)c1O)CC/C=C(\C)[C@H]1CC(=O)C(C)(C)O1`, the activation in experiment [1] is -20.6%. For the same compound, the Potency entry in [2] was “inactive”.
For `COC(=O)[C@H](c1ccccc1Cl)N1CCC2SC(=O)C=C2C1` (some centres undefined), the activation in experiment [1] is 16.3%. Moreover, the Potency result in experiment [2] was “inactive”.
As to `CCc1c(Cl)c(O)c(Cl)c(O)c1C(=O)O[C@H]1[C@H](O)[C@H](OC)[C@H](OC/C2=C\C=C\C[C@H](O)/C(C)=C\[C@H](CC)[C@@H](O[C@@H]3OC(C)(C)[C@@H](OC(=O)C(C)C)[C@H](O)[C@@H]3O)/C(C)=C/C(C)=C/C[C@@H]([C@@H](C)O)OC2=O)O[C@@H]1C`, the activation in experiment [1] is -0.333%. Moreover, the Potency result in experiment [2] is “inactive”.
For `Cc1cc(NC(=O)Nc2ccc(F)c(F)c2)n(-c2ccccc2)n1`, the activation in experiment [1] was -15.8%. In addition, the Potency result in [3] and in experiment [2] was “inactive” in each case.
With `COC(=O)CC1OC(C)C2=C(O)c3c(O)cccc3C(=O)C23OC13` (centres undefined), the Potency in experiment [1] was 5.88 µM (active); in experiment [2], 1.58 µM (active).
Regarding `O=C(NN1CCCCC1)c1nn(-c2ccc(Cl)cc2Cl)c(-c2ccc(C#Cc3ccc(C(F)(F)F)cc3)s2)c1CNS(=O)(=O)N1CCCC1`, the activation in [1] was -21%. For the same compound, the Potency entry in experiment [2] was “inactive”.
Turning to `Cc1csc(N(C(=O)CSc2ccc(-c3ccccc3)nn2)C2CC2)n1`, the activation in experiment [1] was 10.5%. Besides, the Potency in experiment [3] was 2.82 µM (active).
For the compound `O=c1cc(NCCCN[C@@H]2CCOc3c(Br)cc(Br)cc32)[nH]c2ccsc12`, the activation in experiment [1] is 0.477%. In addition, the Potency entry in experiment [2] is “inactive”.
